hcDAF-12 act: H. contortus DAF-12 nuclear receptor activators, primary screen, cell-based, luminescence, HEK293, lit1-tk-luc reporter. AID 652067, 2013. activation, % at 6.8 µM. 1.4% of 370,000 active. HEK293 hcDAF-12 lit1-tk-luc reporter; 0% DMSO, 100% Δ7-dafachronic acid;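 active means activation above the mean of all tested compounds plus 3 SD, cut at about 5.5% in these data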;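 further: 100% = response to 3 µM Δ7-dafachronic acid high control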
DAX1 inh-1: DAX1 (NR0B1) inhibitors, primary screen, cell-based, HEK293, Gal4-DAX1, luciferase luminescence; Nuclear receptor subfamily 0 group B member 1 (Homo sapiens), P51843; 0.99% of 340,000 active; HEK293 Gal4-DAX1 luciferase reporter; inhibition, % at 6.75 µM;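 active means inhibition above the mean over all tested compounds plus 3 SD, cut at about 4.2% in these data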;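 further: 0% = DAX1-transfected cells with DMSO and 100% = empty-vector control cells with DMSO; inhibition shows as a rise in luminescence from relieved DAX1 repression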
Target sequence (P51843 207-470 limits assumed): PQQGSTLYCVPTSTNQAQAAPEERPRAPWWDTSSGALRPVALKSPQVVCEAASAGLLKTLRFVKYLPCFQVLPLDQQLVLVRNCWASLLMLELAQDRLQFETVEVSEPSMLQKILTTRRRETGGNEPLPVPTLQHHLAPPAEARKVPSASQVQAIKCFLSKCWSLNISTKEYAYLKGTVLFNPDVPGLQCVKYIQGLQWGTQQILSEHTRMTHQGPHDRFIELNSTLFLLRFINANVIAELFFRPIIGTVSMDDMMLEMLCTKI
DAX1 inh-2: DAX1 (NR0B1) inhibitors on StAR promoter, primary screen, cell-based, luminescence, SF-1 (NR5A1), full-length DAX-1 | 1.1% of 370,000 active | inhibition, % at 6.8 µM | HEK293T StAR-luciferase reporter, SF-1/DAX-1 repression relief;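 active means inhibition above the mean over all tested compounds plus 3 SD, cut at about 3.6% in these data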;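 further: 0% = DAX-1 cells with DMSO and 100% = cells lacking DAX-1 with DMSO; higher inhibition means more luminescence from relief of DAX-1 repression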
hgDAF12 agonist: H. glycines DAF-12 receptor agonists, primary screen, cell-based, luminescence, HEK293, GAL4 fusion, UAS-luciferase; Nuclear hormone receptor DAF-12 (Heterodera glycines), GAL4 fusion; HEK293 GAL4-hgDAF12 UAS-luciferase reporter, agonist luminescence; normalized to butyrate control; activation, % at 6.8 µM; 1.8% of 370,000 active;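 active means activation above a cutoff set at the mean of all screened compounds plus 3 SD, cut at about 10% in these data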;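 further: 0% = DMSO wells and 100% = sodium butyrate wells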
ssDAF12 agonist: S. stercoralis DAF-12 nuclear receptor activators, primary screen, cell-based, luminescence, HEK293, GRIP1 co-expression, lit1-tk-luc. activation, % at 6.8 µM. 1% of 370,000 active. HEK293 ssDAF-12/GRIP1 lit1-tk-luc reporter; % of 3 µM dafachronic acid response. Nuclear hormone receptor DAF-12 (Strongyloides stercoralis);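 active means activation above the mean over all tested compounds plus 3 SD, cut at about 0.9% in these data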;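 further: 0% = DMSO-only wells and 100% = 3 µM delta7-dafachronic acid wells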
Starred values were filed as active, the others as inactive; nt = not tested or not shown. Compounds with a hit are over-represented: about 4.1% of the library has one in this group of screens.

SMILES	hcDAF-12 act	DAX1 inh-1	DAX1 inh-2	hgDAF12 agonist	ssDAF12 agonist
Cc1cc(Br)c2nc(-c3ccc(F)cc3)c(Cc3cccc(Cl)c3)n2c1	3	nt	0	2	1.3*
CCOC(=O)C1(Cc2ccccc2)CCCN(C(=O)COc2ccccc2OC)C1 (centres undefined)	1	4.3*	3	8	0
C[C@@H]1CN(C(=O)c2cc(COc3cccc(C(F)(F)F)c3)on2)C[C@H](C)O1	3	2	3	11*	-1
COc1ccc(Nc2nc(-c3cc4cccc(OC)c4oc3=O)cs2)cc1	-2	3	0	5	-1
Cc1cccc(C(=O)NCC(=O)NNC(=O)c2ccccc2O)c1	6.1*	4	0	0	0
NC(=O)NN=C1CCC(OCc2ccccc2)CC1CC(=O)O (centres undefined)	-1	nt	0	-3	-1
Cc1ccc(OCCCCCN2CCOCC2)c(Cl)c1	0	4.9*	0	3	0
COc1ccc(/C=N/NC(=O)c2cccs2)c2ccccc12	3	4	1	11*	0
COc1ccc(CCNC(=O)CSc2nc3[nH]ncc3c(=O)n2-c2ccc(C)c(Cl)c2)cc1OC	2	1	-3	0	1.8*
COc1ccc(OC[C@@H](O)CN2CCC(C(O)(c3ccccc3)c3ccccc3)CC2)cc1	-2	nt	1	4	0
N#Cc1ccc(S(=O)(=O)NC(=O)[C@H]2O[C@@H](n3ccc(=O)[nH]c3=O)[C@H](O)[C@@H]2O)cc1	-2	nt	2	2	-1
CS(=O)(=O)Oc1ccc(/C=C2\C(=N)N3N=C(CC(=O)N4CCOCC4)SC3=NC2=O)cc1Cl	-1	1	1	1	-1
C[C@H](O)[C@@H]1CN2CCc3ccc(N4CCOCC4)cc3[C@@H]2C[C@@H]1N(C)C(=S)NCCc1ccccc1	-2	nt	-1	1	-1
CC1CCCCC1NC(=O)CCN1C(=O)C2C3C=CC(C3)C2C1=O (centres undefined)	0	0	0	0	-1
COc1cc(NC(=O)c2ccccc2)c(OC)cc1NC(=O)CSc1[nH]c(=O)cc(C)c1C#N	-1	4.4*	0	0	-1
CCOc1ccc(C(=O)/C=C/c2ccc(SC)cc2)cc1	-1	0	-1	-3	-2
CC(C)CC[n+]1ccn(-c2nc3ccccc3nc2[N-]S(=O)(=O)c2ccc(Cl)cc2)c1	-1	5.3*	1	0	-2
COc1ccccc1NC(=S)NCCc1ccc(S(N)(=O)=O)cc1	5.9*	0	0	-2	-1
O=C(OCC(=O)c1c[nH]c2ccccc12)c1cccc(S(=O)(=O)N2CCCCCC2)c1	1	-1	0	1	1.1*
N/C(=N\c1nc2ccccc2o1)NC(=O)c1ccccc1	0	3	2	9	-1
NC(=O)c1c(NC(=O)c2ccc([N+](=O)[O-])o2)sc2c1CCCC2	4	0	0	1	2.0*
CCCC(=O)N/C(N)=N/c1nc2ccccc2o1	5	2	1	10	0
COc1ccc(C2=NN(C(C#N)c3ccc(OC)cc3)C(c3ccccc3)C2)cc1 (centres undefined)	6.4*	5.4*	3	13*	-1
COc1ccc(C(c2c[nH]c3ccccc23)c2c[nH]c3ccccc23)cc1O	5	3	-1	5	2.8*
CC(=NNc1cc(C)c2cc(C)ccc2n1)c1ccccn1	-1	nt	-7	-3	-1
C=C(C)c1sc(-c2ccccc2)nc1C	0	nt	0	1	-1
CS(=O)(=O)Nc1ccccc1C(=O)Nc1cc2c(cc1C(=O)O)OCCCO2	1	0	0	1	-1
COc1ccc(N=Cc2oc3ccc4ccccc4c3c2O)cc1	3	0	2	5	1.2*
COC(=O)CCCC(=O)OC	2	4.3*	0	0	-1
N#Cc1ccsc1NC(=O)COC(=O)c1cc(Br)ccc1O	4	6.0*	1	1	0
